In all, about 320,000 compounds went through this assay and about 7,600 (2.4%) were called active. Inconclusive results (about 3%) are left out. Calls follow the shape of the dose curve; as a rule, active = well fitted activation curve with a large enough effect; inconclusive = small, poorly fitted or top-dose-only effect; inactive = no such curve, though single readings can be large or run the other way. Shown is part of a subset that was picked to be rich in actives. Where a call stands in place of a potency, no number is given.
Test: qHTS Assay for NPC1 Promoter Activators; also: nearly all actives have a fitted effect of over 60% in size;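 as to activation: reporter is driven by a mutant NPC1 promoter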
Conditions: Huh7 NPC1 promoter luciferase reporter, 24 h; series mostly up to 9.22 µM
How it was run: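 Compounds in DMSO were transferred onto Huh7 NPC1-luciferase reporter cells pre-incubated 2 h; after 24 h at 37 °C, Amplite reagent was dispensed and luminescence recorded 10 min later.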
Potency is read from the fitted curve at half-maximal effect.

Row | SMILES | Potency
1 | Cc1ccccc1N/N=C/c1ccc(N2CCOCC2)cc1 | 3.16 µM (active)
2 | O=C(c1ccc2nc(N3CCOCC3)sc2c1)N1CCN(c2ccc(Cl)cc2)CC1 | inactive
3 | O=C(COC(=O)CCCN1C(=O)c2cccc3cccc(c23)C1=O)NC1CCS(=O)(=O)C1 (centres undefined) | inactive
4 | CCOc1ccc(C(=O)Nc2nccs2)cc1[N+](=O)[O-] | inactive
5 | COc1ccccc1NC(=O)CSc1nnc(CNC(=O)c2ccccc2F)o1 | inactive
6 | O=C(COC(=O)C1CC2CCCC(C1)C2=O)NC(=O)c1ccccc1 (centres undefined) | inactive
7 | O=C(CSc1nc2ccccc2[nH]1)Nc1nc(-c2ccccc2)c(-c2ccccc2)o1 | inactive
8 | COc1ccc(C(=O)NCC2CCCCC2)cc1S(=O)(=O)N1CCCC1 | inactive
9 | CCCCNC(=O)Cn1nc(C)c(S(=O)(=O)N2CCOCC2)c1C | inactive
10 | O=C(NNC(=S)Nc1ccc(Br)cc1Cl)c1ccco1 | 3.55 µM (active)
11 | O=C(NCCc1ccccc1)c1ccc2c(c1)N(Cc1ccccc1)CCS2 | inactive
12 | CN(CC(=O)Nc1ccc(Cl)cc1)C(=O)c1ccc(COc2ccccc2)cc1 | inactive
13 | O=C(CSc1nc2ccc([N+](=O)[O-])cc2[nH]1)c1ccc(Cl)cc1 | inactive
14 | COc1ccc(C2Nc3ccccc3C(=O)N2c2ccc(F)cc2)cc1Cn1nnc2ccccc21 (centres undefined) | inactive
15 | Cc1cc(C(=O)Nc2nnc(C3CC3)s2)c(C)s1 | 3.55 µM (active)
16 | O=C(c1ccccc1)N1CCN(C(=O)N2CCCCC2)CC1 | inactive
17 | CCn1nc(C(=O)OCC(=O)N2c3ccccc3CC2C)c2ccccc2c1=O (centres undefined) | inactive
18 | Cn1c(=NC(=O)C2CC2)sc2cc(F)cc(F)c21 | inactive
19 | O=C(c1cc(-c2ccc(O)cc2)on1)N1CCOCC1 | 0.891 µM (active)
20 | O=C(O)c1ccccc1N=N/C(=N/Nc1cc(S(=O)(=O)O)ccc1O)c1ccccc1 | inactive
21 | CCCC(NC(=O)c1ccco1)c1nc2ccccc2[nH]1 (centres undefined) | inactive
22 | COc1cccc(CNC(=O)COC(=O)CN2C(=O)NC3(CCCCC3C)C2=O)c1 (centres undefined) | inactive
23 | COc1ccccc1N1CCN(/N=C\C(Br)=C\c2ccccc2)CC1 | inactive

Row | SMILES | Potency
24 | CCCCNC(=O)OC(C)CNC(=O)OC (centres undefined) | inactive
25 | CCc1c(C)nc2cc(-c3cccs3)[nH]n2c1=O | inactive
26 | COc1ccc(C2Nc3ccccc3C(=O)N2Cc2ccccc2)cc1Cn1nnc2ccccc21 (centres undefined) | inactive
27 | CC1CCCCC1NC(=O)COC(=O)Cc1ccc(Cl)cc1 (centres undefined) | inactive
28 | CCN(CC)S(=O)(=O)c1ccc(-c2cn3ccc(C)cc3n2)cc1 | 1.26 µM (active)
29 | O=C(/C=C/c1ccc2c(c1)OCO2)NCc1cn2cc(Cl)ccc2n1 | inactive
30 | COC(=O)CSc1nnc(-c2cccnc2)o1 | inactive
31 | COc1ccc(C(C)(C)C)cc1NC(=O)CCN1C(=O)C2CCCCC2C1=O (centres undefined) | inactive
32 | COCCn1cnnc1SCC(=O)Nc1cccc(S(=O)(=O)N2CCCCC2)c1 | inactive
33 | CCOC(=O)c1c(CNCc2ccccc2F)c2sc(C)cc2n1C | inactive
34 | Cc1cc(C)cc(NS(=O)(=O)c2ccc(F)cc2)c1 | inactive
35 | N#Cc1nc(Cc2ccccc2)oc1NCCc1ccccc1 | 3.16 µM (active)
36 | Cc1ccc(S(=O)(=O)N(C)C)cc1NC(=O)CN1c2cccc3cccc(c23)S1(=O)=O | inactive
37 | CN(C)c1ccnc2sc3c(=O)n(Cc4ccccc4)cnc3c12 | inactive
38 | COc1ccc(C(=O)OCC(=O)c2cc(C)n(CC3CCCO3)c2C)cc1[N+](=O)[O-] (centres undefined) | inactive
39 | C/C(=N\Nc1nc2ccccc2[nH]1)c1cccs1 | 2 µM (active)
40 | O=C1C=C(c2cccc(Cl)c2)C[C@@H](c2ccc(F)cc2)C1 | inactive
41 | C=CCn1c(C)cc(C(=O)CN2C(=O)c3ccccc3C2=O)c1C | 0.316 µM (active)
42 | CC1(C)Cc2ccccc2/C(=C/C(=O)c2ccccc2)N1 | inactive
43 | Cc1cc(/C=C(/C#N)C(=O)Nc2ccc(Cl)cc2)c(C)n1-c1cccnc1 | inactive
44 | CCCCc1ccc(NC(=O)CN2C(=O)NC(Cc3ccccc3)C2=O)cc1 (centres undefined) | inactive
45 | Cc1sc2ncnc(N3CCC(C(=O)Nc4ccc(F)cc4Cl)CC3)c2c1C | inactive
46 | CCCC(=O)Nc1ccc2c(c1)nc(CCNC(=O)c1ccco1)n2C | inactive

Row | SMILES | Potency
47 | CCS(=O)(=O)Nc1cccc(-c2cc(-c3ccccc3)c3cc(C)ccc3n2)c1 | inactive
48 | CN(Cc1ccccc1)S(=O)(=O)c1nnc(NC(=O)c2ccccc2F)s1 | inactive
49 | CCCCn1c(N)c(N(CCC(C)C)C(=O)COC(=O)c2ccc(CC)cc2)c(=O)[nH]c1=O | inactive
50 | NC(=O)Cc1ccc2sc(-c3ccccc3)nc2c1 | 3.55 µM (active)
51 | c1cnc(Nc2nc(-c3ccc4ccccc4c3)cs2)nc1 | 0.282 µM (active)
52 | Cc1onc(-c2ccccc2)c1C(=O)N1CCN(S(=O)(=O)c2ccccc2C(F)(F)F)CC1 | inactive
53 | O=C(CSc1nnc(-c2ccco2)n1CC1CCCO1)c1ccccc1 (centres undefined) | inactive
54 | COc1ccc2[nH]c(C(=O)Nc3ccccc3Cl)cc2c1 | inactive
55 | CCOC(=O)c1ccc(NC(=O)Cc2cccs2)cc1 | 3.55 µM (active)
56 | Nc1nonc1-c1noc(-c2ccc(Br)o2)n1 | inactive
57 | COc1ccc(OCc2cc(C(=O)N3CCCC3)no2)c2ccccc12 | 3.16 µM (active)
58 | COc1ccc(NC(=O)CC2COc3ccccc3O2)c(OC)c1 (centres undefined) | inactive
59 | CN(C)c1nc(-c2cccnc2)nc(-c2ccc(Cl)cc2)c1C#N | inactive
60 | CC(C)C[C@H](NC(=O)[C@H](O)[C@H](N)Cc1ccccc1)C(=O)O | inactive
61 | O=C(Nc1cc(C(F)(F)F)ccc1Cl)c1cc2nc3c(c(C(F)(F)F)n2n1)CCCC3 | 3.16 µM (active)
62 | CC(=O)Nc1ccc(S(=O)(=O)NC(C)C(=O)OCCOc2ccc(F)cc2)cc1 (centres undefined) | inactive
63 | CC(=O)c1ccc(OCCCC(=O)Nc2ccc(C)c(S(=O)(=O)N3CCOCC3)c2)cc1 | inactive
64 | CCN(CC(=O)Nc1ccccc1C(=O)NC1CC1)Cc1cccs1 | inactive
65 | CCOc1ccc(Nc2nc(Cl)nc(N3CCN(c4ccc(OC)cc4)CC3)n2)cc1 | inactive
66 | COc1cc(SC)ccc1C(=O)N(Cc1ccccc1)c1ccccc1 | inactive
67 | C=CCN1C(=O)c2ccc(C(=O)N3CCC(C(=O)OCC)CC3)cc2C1=O | inactive
68 | COc1ccc(C(=O)N/N=c2\oc3ccccc3cc2C(N)=O)cc1 | inactive
69 | Cc1ccc(-c2nc(-c3ccncc3)no2)c(C)c1 | 3.16 µM (active)

— PubChem BioAssay AID485313 (National Center for Advancing Translational Sciences (NCATS), 2010)
